Assay outcomes: PubChem, National Center for Advancing Translational Sciences (NCATS)
GPT2 inh – GPT2 alanine aminotransferase inhibition; Q8TD30; Recombinant GPT2, coupled pyruvate oxidase/HRP Amplex Red fluorescence; Potency, µM (titrated, usually from 57.7 µM), inactives show at the top dose activity change, negative = inhibition, hits mostly inhibitors; 0.25% of 100,000 active; AID 1671188; note: nearly all actives have a fitted effect of over 60% in size
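GPT2 10ng/uL, a-KG 250uM, L-Ala 2mM, HEPES pH7.5 + 0.0001% Tween; 30 min RT. Then Amplex mix (PO/HRP/ThPP), 30 min RT dark, fluorescence. AOA 50uM used as positive control.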
hNpr1 antagonist – human Npr1 receptor antagonism. P16066. HEK293 hNpr1 GloSensor cGMP, ANP-stimulated luminescence. Potency, µM (doses to about 46.3 µM), for the others: at the top dose activity change, negative = inhibition, most hits filed as inhibitors. 1.6% of 76,000 active; calls by dose curve; note: nearly all actives have a fitted effect of over 60% in size
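HEK293 cells stably expressing human Npr1 and cGMP GloSensor pGS-40F, loaded 2 h with 2% GloSensor reagent, given compound 30 min at room temperature. Luminescence read before and 20 min after 0.1 nM hNppA.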
Luciferase inh – blocks purified firefly luciferase enzyme activity | purified P. pyralis luciferase, luminescence, biochemical | Potency, µM (series often up to 115 µM), hits mostly inhibitors | 2.5% of 76,000 active; note: nearly all actives have a fitted effect of over 65% in size
Target sequence (P08659 whole entry, looked up): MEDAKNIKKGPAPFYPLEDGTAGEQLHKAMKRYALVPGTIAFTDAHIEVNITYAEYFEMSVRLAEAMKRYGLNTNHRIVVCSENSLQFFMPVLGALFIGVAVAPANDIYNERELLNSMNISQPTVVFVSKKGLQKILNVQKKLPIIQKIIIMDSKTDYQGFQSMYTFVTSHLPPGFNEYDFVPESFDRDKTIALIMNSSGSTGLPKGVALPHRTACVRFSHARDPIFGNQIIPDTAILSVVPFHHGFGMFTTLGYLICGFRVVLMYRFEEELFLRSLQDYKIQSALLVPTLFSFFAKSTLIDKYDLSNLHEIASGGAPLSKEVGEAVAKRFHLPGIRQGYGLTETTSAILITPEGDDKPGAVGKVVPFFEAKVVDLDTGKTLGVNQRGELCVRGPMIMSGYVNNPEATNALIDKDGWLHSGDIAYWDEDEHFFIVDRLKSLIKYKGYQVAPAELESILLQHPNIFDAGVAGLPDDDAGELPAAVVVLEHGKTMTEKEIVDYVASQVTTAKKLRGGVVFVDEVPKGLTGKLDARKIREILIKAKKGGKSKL
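Luminescence read by CCD imager after adding enzyme (10nM final) to wells holding compound, titrated in qHTS. Substrates 10uM each D-luciferin and ATP; buffer 50mM Tris acetate pH 7.5, 10mM Mg acetate, Tween-20, BSA.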
3T3 cytotox – NIH 3T3 cell cytotoxicity | NIH 3T3 viability, CellTiter-Glo ATP luminescence, 48-72 h | Potency, µM (series often up to 96.7 µM), for the others: top-dose activity change, negative = cytotoxicity, most hits filed as inhibitors | 4.3% of 94,000 active; note: nearly all actives have a fitted effect of over 55% in size
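ATP-dependent luminescence (CellTiter-Glo) served as the viability signal for NIH 3T3 cells treated with compound for 48 or 72 hr at 37 °C.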
HEK293 tox – cytotoxic compounds in HEK 293 cells; HEK 293 viability, ATP luminescence (CellTiter-Glo), 48-72 h; Potency, µM (highest dose often 115 µM), for inactives: at the highest dose activity change, negative = cytotoxicity, hits mostly inhibitors; 6.6% of 94,000 active; AID 1345083; note: nearly all actives have a fitted effect of over 60% in size
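Viability of HEK 293 cells, plated at 250 cells/well, was judged by cellular ATP after compound treatment for 48 or 72 hr. Luminescence was imaged 10 min after CellTiter-Glo addition at room temperature.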
* hit, by the source's call; i = inactive; ? = inconclusive; · = not tested or not shown; [ ] = another dose, or the depositor's remark. Most compounds without a hit are left out; they make up all but 10% or so of the library. Unless noted, calls come from the whole dose curve; as a rule, active = well fitted curve in the direction sought with a large enough effect; inconclusive = small, poorly fitted or top-dose-only effect, or another doubt; inactive = no such curve, though single readings can be large; an effect the other way counts as inactive or inconclusive. % is set by controls: 0 for no effect and ±100 for the full control effect; potency is the fitted concentration of half-maximal effect.

SMILES | GPT2 inh | hNpr1 antagonist | Luciferase inh | 3T3 cytotox | HEK293 tox
O=C(C1CCCC1)N1CC2(CCN(Cc3cccnc3)C2)Cc2ccccc21 (stereo not drawn) | ? | · | · | ? | 45µM*
CC(C)Cn1c(=O)c(C(=O)N2CCC(c3ccccc3)CC2)nc2cccnc21 | i | · | · | ? | ?
c1ccc(-c2ccc(CNCc3cccs3)o2)cc1 | -18% | -25% | 35µM* | -22% | ?
COC1C(=O)N(C2CCN(Cc3ccc(F)c(F)c3)CC2)C12CCOCC2 (stereo not drawn) | i | -8% | i | -11% | -12%
Cc1nccn1C(C)C(=O)NCc1cccnc1N(C)Cc1ccccc1 (stereo not drawn) | 0% | -5% | i | -15% | -21%
O=C(c1ccccc1F)N1CCn2c(nnc2C2CCNCC2)C1 | i | · | · | 28µM* | 4%
O=C(C1CCCN1C(=O)c1ccc(F)cc1)N1CCC(c2ccccc2)CC1 (stereo not drawn) | 3% | · | · | -23% | ?
O=C(NCCc1ccc(Cl)cc1)C1CCN(c2nc3ncccc3o2)CC1 | i | · | · | ? | ?
COc1cccc(-c2ccc(CN3CCCC(NC(=O)c4ccc(Cl)nc4)C3)cc2)c1 (stereo not drawn) | ? | · | · | 32µM* | 14µM*
CCOc1ccccc1CNC(=O)c1c(C)noc1-c1ccc2c(c1)OCO2 | i | -8% | i | ? | ?
O=C(NCC1CC1)C1CCCN(c2nccc(Nc3ccccc3F)n2)C1 (stereo not drawn) | 5% | · | · | ? | ?
COc1cccc(NC(=O)C2(C)COCc3cnc(Nc4ccccc4)nc32)c1 (stereo not drawn) | i | -20%[70.6 µM] | i | 79µM* | 100µM*
Cc1ccc(C(=O)NCCn2ccn3nc(-c4ccc(C)c(C)c4)cc3c2=O)cc1 | -11% | 0% | i | -9% | -2%
O=C(NCCc1ccccc1)c1ccc2nc(-c3ccccn3)oc2c1 | i | · | · | ? | 89µM*
COc1ccc(NC(=O)C2(C)CN(C)Cc3ccc(NCc4ccccc4)nc32)cn1 (stereo not drawn) | -1%[88.5 µM] | -17%[70.6 µM] | i | 79µM* | 79µM*
O=C(c1ccc(C(F)(F)F)cc1)N1CCCC2(CNc3ncccc3[S+](=O)([O-])N2)C1 (stereo not drawn) | · | · | · | -16% | -29%
COc1cccc(-c2nc3cc4c(cc3cc2CN2CCSCC2)OCO4)c1OC | 1% | 0% | i | ? | 22µM*
CCCCc1ccc(NC(=O)CN2C(=O)NC(c3ccccc3OCC)C3=C2COC3=O)cc1 (stereo not drawn) | i | -2% | i | 32µM* | 32µM*
COc1ccc(N2CCN(c3nc(C(=O)NCc4ccccc4C)cs3)CC2)cc1 | ? | -28% | i | ? | 28µM*
CC(=O)N1C[C@@H](F)[C@@H](OCc2nc3ccc(C(F)(F)F)cc3[nH]2)C1 | i | 1%[70.6 µM] | i | -11%[138 µM] | -5%[172 µM]
Cn1cc(-c2cccc(OC(F)(F)F)c2)c2nc(CN3CCNC(=O)C3)cn2c1=O | -49%[88.5 µM] | -6%[70.6 µM] | i | 100µM* | -24%[172 µM]
O=C(c1ccc(F)cc1)N1CCC2(CC1)CCN(CCc1ccccc1)c1ccccc1O2 | i | 0% | i | ? | 40µM*
Cc1ccc(C)c(C(=O)N2CCN(C(=O)c3nnn4c3COC(c3ccc(Cl)cc3)C4)CC2)c1 (stereo not drawn) | i | ? | i | ? | 45µM*
Cc1ccc(Nc2ccnc(N3CCC(C(=O)NCc4ccc5c(c4)OCO5)CC3)n2)cc1 | i | · | · | 18µM* | ?
CC(C)(C)c1ccnc(N[C@H]2CO[C@H]3[C@@H]2OC[C@@H]3NS(=O)(=O)c2cccs2)n1 | -11%[88.5 µM] | 10µM* | ? | 79µM* | ?
SMILES | GPT2 inh | hNpr1 antagonist | Luciferase inh | 3T3 cytotox | HEK293 tox
O=C(CCCc1ccccc1)NCC1CCCCC(=O)N1 (stereo not drawn) | -6% | · | · | i | i
Cc1cc(C)c2[nH]c(C(=O)N3CCN(Cc4ccccc4)C(=O)C3C)c(C)c2c1 (stereo not drawn) | -2%[11.5 µM] | 5% | i | 25µM* | 35µM*
COc1ccc(CN2Cc3[nH]cnc3C[C@H]2c2nc(-c3ccc(C)cc3)no2)cc1 | 4%[88.5 µM] | -22%[70.6 µM] | 40µM* | 79µM* | 100µM*
COc1cccc(CNC(=O)Cn2c(-c3ccccc3)nc(C)cc2=O)c1 | -1% | -1% | i | -16% | ?
CC1(C(=O)N2CCN(c3ccccn3)CC2)CCc2cnc(NCc3ccccc3)nc21 (stereo not drawn) | 2%[88.5 µM] | -8%[70.6 µM] | i | ? | 100µM*
Cc1cc(C(=O)N2CCC3(CC2)c2[nH]c4ccccc4c2CCN3C)n(C)n1 | i | 5% | i | -16% | 40µM*
O=C1CN(Cc2cccc(-c3ccsc3)c2)CCN1c1cc(Cl)ncn1 | -3% | -12% | i | ? | 79µM*
Cc1ccc(-c2noc([C@@H]3Cc4nc[nH]c4CN3Cc3ccc(N(C)C)cc3)n2)cc1 | -6%[88.5 µM] | ? | ? | 100µM* | 89µM*
Cc1cnn(CCC(=O)N[C@@H]2CN(Cc3ccccn3)C[C@H]2CN(C)C)c1 | -1% | 6% | i | -10% | 1%
COc1cccc(N2C(=O)NC(=NC3CCCCC3)C23CCN([S+](=O)([O-])c2cccc(OC)c2)C3)c1 (stereo not drawn) | i | 14% | i | -18% | -10%
CCCN(C)c1nccnc1OC1CCN(C(=O)c2cccc(OC)c2OC)C1 (stereo not drawn) | ? | -15% | 32µM* | ? | ?
CC1(C(=O)Nc2ccc(F)cc2)CN(Cc2ccccc2)Cc2ccc(N3CCOCC3)nc21 (stereo not drawn) | 4% | -22% | i | ? | ?
COCCN1CC2CN(C(=O)Nc3ccc4c(c3)OCCO4)CC(C1)O2 | 0% | · | · | -23% | -31%
c1coc(CN2CCC(NC3CCCN(c4nc5ccccc5s4)C3)CC2)c1 (stereo not drawn) | i | 0% | i | ? | ?
CC(C)=CCC(O)[C@](C)(O)C1[C@H](O)C[C@@]2(C)C3CC=C4C(C[C@H](O)[C@@H](O[C@@H]5O[C@H](CO)[C@@H](O)[C@H](O)[C@H]5O)C4(C)C)[C@]3(C)C(=O)C[C@]12C (stereo partly drawn) | i | · | · | · | ·
CSc1ccc(-c2cccc(CN3CCC(NC(=O)NC4CCCC4)CC3)c2)cc1 | · | · | · | -17% | -9%
CCC1Oc2ccc(NC(=O)c3ccc([N+](=O)[O-])cc3)cc2CN(C(C)CC)C1=O (stereo not drawn) | -15% | -22% | i | ? | 22µM*
CCOc1ccc(NC(=O)CCC2CCCN(S(=O)(=O)c3cccc(F)c3)C2)cc1 (stereo not drawn) | i | · | · | -22% | 35µM*
O=C(CC1CCCC1)N1CCCC(c2noc(COc3ccccc3F)n2)C1 (stereo not drawn) | -4% | -3% | i | ? | ?
COc1ccccc1C(=O)N1CC[C@H]2COC(=O)N2c2cc(F)ccc2C1 | i | 3%[70.6 µM] | i | -1%[174 µM] | -5%[172 µM]
O=C(NCCc1ccc(F)cc1)C1CCN(Cc2ccccc2-c2ccccc2F)CC1 | · | · | · | 35µM* | 28µM*
CCN1CCN(CCNC(=O)[C@H]2CCC[C@H]2NC(=O)c2ccncc2)CC1 | ? | 4% | i | 1% | -5%
